Reference: the supplement of paper PMC10338343
± gives the standard deviation.

System: MILI (PIWIL2) piRISC loaded with piRNA #1 (26 nt)
Experiment: pre-steady-state target cleavage rate (min^-1); guide: piRNA #1 5'p-UGAGGUAGUAGGUUGUAUAGUAUCCA; higher = faster piRNA-guided slicing of the target
Settings: auxiliary factor: 500 nM mouse GTSF1
Method in brief: (§1)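 The method was Cleave-'n-Seq, in which uncleaved targets from a transcribed, DNA-blocked target RNA library were sequenced after exposure to active affinity-purified piRISC carrying one synthetic guide, with or without GTSF1 partner protein. Reactions contained 0.1 nM library, 1 nM piRISC and, where present, 500 nM GTSF1 in HEPES–potassium acetate buffer at 33 °C for 0–8 or 0–960 min. Reads were normalised to depth and to weakly complementary targets, three trials were pooled, and k3 was capped at 0.0001 min^-1. The pre-steady-state cleavage rate came from a burst-and-steady-state fit.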

Question: For GGAGUGGAUACUACUACAACCUACUACCUCA, which “pre-steady-state target cleavage rate” value is on record?
Answer: 0.193 ± 0.012

Question: GGAGAGGAUACAUAUACAACCUACUACCUCA was tested. Which “pre-steady-state target cleavage rate” value did it give?
Answer: 0.104 ± 0.0078

Question: How did the “pre-steady-state target cleavage rate” value turn out when GGAGAGGAUACAAUACAAGCUACUACCUCA was run?
Answer: 0.178 ± 0.017

Question: For GGAGACGAUACUAUACAACCUACGACCUCA, which “pre-steady-state target cleavage rate” value is on record?
Answer: 0.146 ± 0.019

Question: GGAGAGGAUACUAUACAACCAACUACCUGA was tested. Which “pre-steady-state target cleavage rate” value did it give?
Answer: 0.00399 ± 0.0021

Question: With GGAGACCAUUCUAUACAACCUACUACCUCA as the sequence, how does the “pre-steady-state target cleavage rate” value read?
Answer: 0.136 ± 0.013

Question: With GGAGACCAUACUAUACAACCUACUACCUACA as the sequence, how does the “pre-steady-state target cleavage rate” value read?
Answer: 0.16 ± 0.018

Question: With GGAGACCUAACUAUACAACCUACCACCUCA as the sequence, how does the “pre-steady-state target cleavage rate” value read?
Answer: 0.0488 ± 0.014

Question: Which “pre-steady-state target cleavage rate” value does the source give for GGAGAGGAUACUAUACAACGUACAACCUCA here?
Answer: 0.0104 ± 0.0029

Question: How did the “pre-steady-state target cleavage rate” value turn out when GGAGACCUAAGUAUACAACCUACUACCUCA was run?
Answer: 0.0701 ± 0.0097

Question: For GGAGACCAUACUAUACAACCAUACUACCUCA, which “pre-steady-state target cleavage rate” value is on record?
Answer: 0.0045 ± 0.0036

Question: Which “pre-steady-state target cleavage rate” value does the source give for GGAGUGGAUACUAUACAACGUACUACCACA here?
Answer: 0.0255 ± 0.0047

Question: With GGAGUGGAUACUAUAUAACCUACUACCUCA as the sequence, how does the “pre-steady-state target cleavage rate” value read?
Answer: 0.191 ± 0.0088

Question: How did the “pre-steady-state target cleavage rate” value turn out when GGAGACCAUACUAUAUAACCUACUACCUCA was run?
Answer: 0.155 ± 0.016

Question: GGAGUGGAUACUAUAGAACCUACAACCUCA was tested. Which “pre-steady-state target cleavage rate” value did it give?
Answer: 0.0134 ± 0.0034

Question: With GGAGACCAUACUAAUACAACCUACUACCUCA as the sequence, how does the “pre-steady-state target cleavage rate” value read?
Answer: 0.124 ± 0.014

Question: For GGAGACCUAUCUAUACAACCUACUACGUCA, which “pre-steady-state target cleavage rate” value is on record?
Answer: 0.0507 ± 0.008

Question: With GGAGUGGAUACUAUACUACCUACUACCUGA as the sequence, how does the “pre-steady-state target cleavage rate” value read?
Answer: 0.104 ± 0.013

Question: GGAGUGGAAACUUUACAACCUACUACCUCA was tested. Which “pre-steady-state target cleavage rate” value did it give?
Answer: 0.179 ± 0.02

Question: GGAGACGAUACUAUACAACCUACUACGAGA was tested. Which “pre-steady-state target cleavage rate” value did it give?
Answer: 0.11 ± 0.034

Question: Which “pre-steady-state target cleavage rate” value does the source give for GGAGACCUAUCUAUACAUCCUAGUACCUCA here?
Answer: 0.0489 ± 0.012

Question: GGAGAGGAUACUAUAGAACCUACUACCUGA was tested. Which “pre-steady-state target cleavage rate” value did it give?
Answer: 0.0217 ± 0.005

Question: How did the “pre-steady-state target cleavage rate” value turn out when GGAGAGGAUACUAAUCAACCUACUACCUCA was run?
Answer: 0.148 ± 0.011

Question: With “GGAGAGGAUACUAUACAACCUACUACCUCG [g2:g25:cont:t1G]” as the sequence, how does the “pre-steady-state target cleavage rate” value read?
Answer: 0.175 ± 0.015

Question: With GGAGUGGAUACUAUACUACCUACUACCUCA as the sequence, how does the “pre-steady-state target cleavage rate” value read?
Answer: 0.196 ± 0.0088

Question: For GGAGUGGAUACUAUACAACCUACUGCCUCA, which “pre-steady-state target cleavage rate” value is on record?
Answer: 0.102 ± 0.0082

Question: Which “pre-steady-state target cleavage rate” value does the source give for GGAGUGGAUACGAUACAACCUACUACCUCA here?
Answer: 0.176 ± 0.011

Question: GGAGACCAUACUAUACAACGUACUACCACA was tested. Which “pre-steady-state target cleavage rate” value did it give?
Answer: 0.0309 ± 0.0064

Question: Which “pre-steady-state target cleavage rate” value does the source give for GGAGACCAUACUUUACUACCUACUACCUCA here?
Answer: 0.129 ± 0.015

Question: For GGAGUGGAUACUAUACAACGUACAACCUCA, which “pre-steady-state target cleavage rate” value is on record?
Answer: 0.0258 ± 0.0036

Question: With GGAGACCAUACUAUACAACCUAUUACCUCA as the sequence, how does the “pre-steady-state target cleavage rate” value read?
Answer: 0.234 ± 0.019

Question: GGAGACCUAUCUAUACAAGCUACUACCUGA was tested. Which “pre-steady-state target cleavage rate” value did it give?
Answer: 0.125 ± 0.019

Question: For GGAGACCAUACUAUACAACCUACAACGUCA, which “pre-steady-state target cleavage rate” value is on record?
Answer: 0.0302 ± 0.012

Question: Which “pre-steady-state target cleavage rate” value does the source give for GGAGAGGAUACUAUACAGCCUACUACCUCA here?
Answer: 0.132 ± 0.013

Question: GGAGUGGAUACUAUACAACCUACUAGCUCA was tested. Which “pre-steady-state target cleavage rate” value did it give?
Answer: 0.0481 ± 0.0088

Question: How did the “pre-steady-state target cleavage rate” value turn out when GGAGUGGAUACUUUACUACCUACUACCUCA was run?
Answer: 0.16 ± 0.01

Question: With GGAGACCUAACUAUACAACGUACUACCACA as the sequence, how does the “pre-steady-state target cleavage rate” value read?
Answer: 0.0131 ± 0.0058

Question: For GGAGAGGUUACUAUACAACCUUCUACCUCA, which “pre-steady-state target cleavage rate” value is on record?
Answer: 0.00963 ± 0.0021

Question: With GGAGACCUAACUAUACAACCUACUACCGUCA as the sequence, how does the “pre-steady-state target cleavage rate” value read?
Answer: 0.15 ± 0.034

Question: How did the “pre-steady-state target cleavage rate” value turn out when GGAGAGGAUACUAUACAACCUUCUACCACA was run?
Answer: 0.00472 ± 0.0023

System: EfPiwi piRISC loaded with piRNA #1 (26 nt)
Experiment: pre-steady-state target cleavage rate (min^-1); auxiliary factor: 500 nM Ephydatia muelleri Gtsf1; guide: piRNA #1 5'p-UGAGGUAGUAGGUUGUAUAGUAUCCA; MIWI and MILI are mouse PIWI proteins and EfPiwi is from a freshwater sponge; tags in brackets are library labels; higher = faster piRNA-guided slicing of the target
Settings: not given
Method in brief: as §1

Question: For GGAGUGGAUACUACUACAACCUACUACCUCA, which “pre-steady-state target cleavage rate” value is on record?
Answer: 0.114 ± 0.038

Question: GGAGAGGAUACAUAUACAACCUACUACCUCA was tested. Which “pre-steady-state target cleavage rate” value did it give?
Answer: 0.0587 ± 0.024

Question: How did the “pre-steady-state target cleavage rate” value turn out when GGAGAGGAUACAAUACAAGCUACUACCUCA was run?
Answer: 0.0036 ± 0.0019

Question: For GGAGACGAUACUAUACAACCUACGACCUCA, which “pre-steady-state target cleavage rate” value is on record?
Answer: 0.00449 ± 0.0018

Question: Which “pre-steady-state target cleavage rate” value does the source give for GGAGAGGAUACUAUACAACCAACUACCUGA here?
Answer: 0.00332 ± 0.0017

Question: GGAGACCAUUCUAUACAACCUACUACCUCA was tested. Which “pre-steady-state target cleavage rate” value did it give?
Answer: 0.0597 ± 0.02

Question: Which “pre-steady-state target cleavage rate” value does the source give for GGAGACCAUACUAUACAACCUACUACCUACA here?
Answer: 0.00527 ± 0.0031

Question: For GGAGACCUAACUAUACAACCUACCACCUCA, which “pre-steady-state target cleavage rate” value is on record?
Answer: 0.00588 ± 0.0042

Question: With GGAGAGGAUACUAUACAACGUACAACCUCA as the sequence, how does the “pre-steady-state target cleavage rate” value read?
Answer: 0.00357 ± 0.0017

Question: With GGAGACCUAAGUAUACAACCUACUACCUCA as the sequence, how does the “pre-steady-state target cleavage rate” value read?
Answer: 0.00697 ± 0.0037

Question: GGAGACCAUACUAUACAACCAUACUACCUCA was tested. Which “pre-steady-state target cleavage rate” value did it give?
Answer: 0.00431 ± 0.003

Question: With GGAGUGGAUACUAUACAACGUACUACCACA as the sequence, how does the “pre-steady-state target cleavage rate” value read?
Answer: 0.00371 ± 0.00099

Question: GGAGUGGAUACUAUAUAACCUACUACCUCA was tested. Which “pre-steady-state target cleavage rate” value did it give?
Answer: 0.117 ± 0.045

Question: How did the “pre-steady-state target cleavage rate” value turn out when GGAGACCAUACUAUAUAACCUACUACCUCA was run?
Answer: 0.00757 ± 0.0042

Question: Which “pre-steady-state target cleavage rate” value does the source give for GGAGUGGAUACUAUAGAACCUACAACCUCA here?
Answer: 0.00234 ± 0.0015

Question: With GGAGACCAUACUAAUACAACCUACUACCUCA as the sequence, how does the “pre-steady-state target cleavage rate” value read?
Answer: 0.0159 ± 0.0066

Question: With GGAGACCUAUCUAUACAACCUACUACGUCA as the sequence, how does the “pre-steady-state target cleavage rate” value read?
Answer: 0.00352 ± 0.0031

Question: Which “pre-steady-state target cleavage rate” value does the source give for GGAGUGGAUACUAUACUACCUACUACCUGA here?
Answer: 0.00352 ± 0.0018

Question: How did the “pre-steady-state target cleavage rate” value turn out when GGAGUGGAAACUUUACAACCUACUACCUCA was run?
Answer: 0.00583 ± 0.0037

Question: How did the “pre-steady-state target cleavage rate” value turn out when GGAGACGAUACUAUACAACCUACUACGAGA was run?
Answer: 0.00501 ± 0.0017

Question: GGAGACCUAUCUAUACAUCCUAGUACCUCA was tested. Which “pre-steady-state target cleavage rate” value did it give?
Answer: 0.00398 ± 0.0038

Question: GGAGAGGAUACUAUAGAACCUACUACCUGA was tested. Which “pre-steady-state target cleavage rate” value did it give?
Answer: 0.00264 ± 0.0017

Question: For GGAGAGGAUACUAAUCAACCUACUACCUCA, which “pre-steady-state target cleavage rate” value is on record?
Answer: 0.00473 ± 0.0039

Question: “GGAGAGGAUACUAUACAACCUACUACCUCG [g2:g25:cont:t1G]” was tested. Which “pre-steady-state target cleavage rate” value did it give?
Answer: 0.143 ± 0.048

Question: With GGAGUGGAUACUAUACUACCUACUACCUCA as the sequence, how does the “pre-steady-state target cleavage rate” value read?
Answer: 0.00816 ± 0.0037

Question: How did the “pre-steady-state target cleavage rate” value turn out when GGAGUGGAUACUAUACAACCUACUGCCUCA was run?
Answer: 0.00835 ± 0.0028

Question: Which “pre-steady-state target cleavage rate” value does the source give for GGAGUGGAUACGAUACAACCUACUACCUCA here?
Answer: 0.0121 ± 0.0053

Question: Which “pre-steady-state target cleavage rate” value does the source give for GGAGACCAUACUAUACAACGUACUACCACA here?
Answer: 0.00321 ± 0.0029

Question: Which “pre-steady-state target cleavage rate” value does the source give for GGAGACCAUACUUUACUACCUACUACCUCA here?
Answer: 0.00371 ± 0.0032

Question: With GGAGUGGAUACUAUACAACGUACAACCUCA as the sequence, how does the “pre-steady-state target cleavage rate” value read?
Answer: 0.00367 ± 0.0016

Question: How did the “pre-steady-state target cleavage rate” value turn out when GGAGACCAUACUAUACAACCUAUUACCUCA was run?
Answer: 0.0186 ± 0.0067

Question: GGAGACCUAUCUAUACAAGCUACUACCUGA was tested. Which “pre-steady-state target cleavage rate” value did it give?
Answer: 0.00244 ± 0.0023

Question: How did the “pre-steady-state target cleavage rate” value turn out when GGAGACCAUACUAUACAACCUACAACGUCA was run?
Answer: 0.00373 ± 0.0033

Question: GGAGAGGAUACUAUACAGCCUACUACCUCA was tested. Which “pre-steady-state target cleavage rate” value did it give?
Answer: 0.105 ± 0.04

Question: How did the “pre-steady-state target cleavage rate” value turn out when GGAGUGGAUACUAUACAACCUACUAGCUCA was run?
Answer: 0.00429 ± 0.0016

Question: How did the “pre-steady-state target cleavage rate” value turn out when GGAGUGGAUACUUUACUACCUACUACCUCA was run?
Answer: 0.00437 ± 0.0036

Question: GGAGACCUAACUAUACAACGUACUACCACA was tested. Which “pre-steady-state target cleavage rate” value did it give?
Answer: 0.0055 ± 0.0049

Question: Which “pre-steady-state target cleavage rate” value does the source give for GGAGAGGUUACUAUACAACCUUCUACCUCA here?
Answer: 0.00505 ± 0.0025

Question: For GGAGACCUAACUAUACAACCUACUACCGUCA, which “pre-steady-state target cleavage rate” value is on record?
Answer: 0.0162 ± 0.0091

Question: How did the “pre-steady-state target cleavage rate” value turn out when GGAGAGGAUACUAUACAACCUUCUACCACA was run?
Answer: 0.00468 ± 0.0021
